A selection: hits, their analogues and other compounds. The true share with any hit is near 8.9%.
KB-3-1 cytotox – qHTS assay for MDR1-selective chemotherapeutics: Primary screen using the parental adenocarcinoma cell KB-3-1; KB-3-1 viability, CellTiter-Glo ATP luminescence, 72 h; Potency, µM (highest dose often 46.1 µM), usual class: cytotoxic; 1.4% of 400,000 active; AID 1347075, 2019; note: potency is the fitted concentration of half-maximal effect; % is set by controls: 0 for no effect and ±100 for the full control effect; nearly all actives have a fitted effect of over 60% in size
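KB-3-1 parental drug-naive adenocarcinoma cells in DMEM/10% FBS, incubated 72 h at 37 C with pin-transferred compounds across a concentration series. Viability by CellTiter-Glo luminescence; concentration-response curves fitted after normalization.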
DRD3 agonist – qHTS of D3 Dopamine Receptor Agonist: qHTS; D(3) dopamine receptor (Homo sapiens), P35462; D3R DiscoveRx beta-arrestin cells, luminescence, 90 min; max activation, %; 0.58% of 410,000 active; AID 652048, 2013; in the data active = max activation above about 30%; note: 0% is about no effect
Target sequence (P35462 whole entry, looked up): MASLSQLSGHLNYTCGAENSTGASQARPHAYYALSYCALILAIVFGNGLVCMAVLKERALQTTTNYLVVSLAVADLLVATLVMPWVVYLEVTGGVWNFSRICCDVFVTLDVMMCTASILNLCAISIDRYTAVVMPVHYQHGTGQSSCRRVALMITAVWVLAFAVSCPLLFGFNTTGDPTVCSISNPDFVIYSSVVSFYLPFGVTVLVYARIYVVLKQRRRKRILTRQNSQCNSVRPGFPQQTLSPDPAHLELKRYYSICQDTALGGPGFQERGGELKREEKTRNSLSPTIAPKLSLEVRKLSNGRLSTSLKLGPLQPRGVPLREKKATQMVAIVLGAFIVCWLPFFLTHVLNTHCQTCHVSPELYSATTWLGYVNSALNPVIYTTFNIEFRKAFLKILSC
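Cells at 1500/well, incubated overnight, then treated with pinned compounds (dopamine as control) for 90 min at 37 degrees C. DiscoveRx reagent added for 30 - 60 minutes at room temperature; luminescence read.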
KB-V1 MDR tox – qHTS assay for MDR1-selective chemotherapeutics: Primary screen using the drug-selected MDR subline cells KB-V1; 3.4% of 400,000 active; AID 1347076, 2019; KB-V1 MDR cells viability, CellTiter-Glo, 72 h; Potency, µM (doses to about 46.1 µM), usual class: cytotoxic; note: potency is the fitted concentration of half-maximal effect; % is set by controls: 0 for no effect and ±100 for the full control effect; nearly all actives have a fitted effect of over 60% in size
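KB-V1, DMEM (no phenol red) + 10% FBS; cpd pin-transferred, titration series; 72 h, 37 degrees C; CellTiter-Glo, luminescence. Data normalized, curve-fit.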
MCF10A rereplic – A quantitative high throughput screen for small molecules that induce DNA re-replication in MCF 10a normal breast cells | MCF 10A DNA re-replication, Hoechst nuclear intensity, 48 h | Potency, µM (highest dose often 46.1 µM), for the others: at the highest dose activity, positive = re-replication, usual class: activators | 2.9% of 350,000 active | AID 624296, 2012; note: potency is the fitted concentration of half-maximal effect; % of control where 0% means no effect; nearly all actives have a fitted effect of over 50% in size
D3 antag – qHTS of D3 Dopamine Receptor Antagonist: qHTS | D3R cells, DiscoveRx beta-arrestin luminescence, antagonist mode; stronger effect = lower value | max response, negative = inhibition, % | 2.5% of 360,000 active | AID 652054, 2013; in the data active = max response below about -50%; inconclusive = no clear call, values can overlap the other calls; note: % is set by controls: 0 for no effect and ±100 for the full control effect
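Cells expressing the human receptor were seeded at 1500 cells/well, incubated overnight at 37 degrees C in 5% CO2, then exposed to library compounds with dopamine controls for 90 minutes at 37 degrees C before luminescent detection.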
SW480 rereplic – A quantitative high throughput screen for small molecules that induce DNA re-replication in SW480 colon adenocarcinoma cells; SW480 DNA re-replication, Hoechst DNA content imaging, 48 h; Potency, µM (doses to about 46.1 µM), inactives show at the highest dose re-replication activation, usual class: activators; 1.8% of 340,000 active; note: potency is the fitted concentration of half-maximal effect; % of control where 0% means no effect; nearly all actives have a fitted effect of over 55% in size
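First, 250 cells per well were seeded. Next, compound or vehicle (23 nL) was pinned in, plates sat 48 hr at 37 C. Finally Hoechst was added for 40 min before fluorescence scanning.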
* hit, by the source's call; i = inactive; ? = inconclusive; · = not tested or not shown. Unless noted, calls come from the whole dose curve; as a rule, active = well fitted curve in the direction sought with a large enough effect; inconclusive = small, poorly fitted or top-dose-only effect, or another doubt; inactive = no such curve, though single readings can be large; an effect the other way counts as inactive or inconclusive.

SMILES | KB-3-1 cytotox | DRD3 agonist | KB-V1 MDR tox | MCF10A rereplic | D3 antag | SW480 rereplic
COC(=O)CSc1nc(N)c(C#N)c(-c2ccc(O)cc2)c1C#N | ? | 1 | i | 4% | -1 | -1%
O=C1CCCc2c1nc(-c1ccc(F)cc1)n2O | i | 3 | i | 4% | 18 | -19%
Cc1ccc(NC(=O)c2nc[nH]c2C(=O)NCCCCCCNC(=O)c2[nH]cnc2C(=O)Nc2ccc(C)cc2)cc1 | ? | 1 | i | -2% | -3 | 0%
O=C1O[C@@H](c2ccccc2)C[C@@H](O)[C@H](O)CCCc2ccccc21 | i | -13 | i | · | -55* | ·
C/C(CC(=O)Nc1ccccn1)=N\NC(=O)c1ccc2ccccc2c1 | i | -2 | i | -5% | -6 | -8%
O=C(c1ccc2c(c1)N(Cc1ccc(Cl)cc1)C(=O)c1ccccc1S2(=O)=O)N1CCc2ccccc21 | i | 1 | i | · | · | ·
CC12CCC(C(=O)Nc3cccc(Cl)c3)(C(Br)C1=O)C2(C)C (stereo unspecified) | ? | -3 | 15µM* | ? | 7 | ?
O=C(Nc1ccc(CN2CCCCC2)cc1)Nc1ccc(Br)cc1Cl | 13µM* | -29 | ? | 16µM* | -79* | ?
Oc1ccc(Cl)cc1N=Cc1sc2ccccc2c1Cl | ? | 3 | i | 143% | -16 | 21µM*
CC(CCc1ccc(O)cc1)NC1C2CC3CC(C2)CC1C3 (stereo unspecified) | i | 7 | i | 1% | -56* | ?
O=Cc1ccc(N2CCCC2)c(F)c1 | i | -2 | i | ? | 11 | -3%
COc1ccc(-c2csc(NC(=O)Cc3cc(OC)c(OC)c(OC)c3)n2)cc1OC | i | 3 | 6.5µM* | 3% | 14 | 2%
COC(=O)c1[nH]c2ccc(C)cc2c1NS(=O)(=O)c1ccc(F)cc1 | i | 0 | i | ? | -13 | -6%
c1cnc2[nH]ccc2c1 | i | · | i | · | · | ·
NC(=O)NNC1=Nc2cccc3cccc1c23 | i | -9 | i | -1% | 3 | -2%
CC1(c2nnc(Cc3ccccc3)o2)CC(c2cccc([N+](=O)[O-])c2)=NO1 (stereo unspecified) | i | 32* | i | -1% | 13 | -33%
COC(=O)c1[nH]c2ccccc2c1NC(=O)CN1CCN(c2cccc(Cl)c2)CC1 | i | 0 | ? | ? | -14 | -1%
Cc1ccc(C2N(c3ccccc3)C(=O)N3CCCN23)cc1 (stereo unspecified) | i | 2 | i | 3% | -5 | 0.52µM*
Cc1ccc(Cn2cnc3c(oc4ccccc43)c2=O)cc1 | i | 7 | i | · | · | ·
Cc1ccc(C(CNC(=O)C(=O)Nc2ccc3c(c2)OCCO3)N2CCN(C)CC2)cc1 (stereo unspecified) | i | -13 | i | -2% | 0 | -2%
COc1cccc(Cn2c(N)c(C#N)c3nc4ccccc4nc32)c1OC | i | -3 | i | ? | -20 | ?
COc1cccc(NC(=O)C(OC(=O)/C=C/c2ccc3c(c2)OCO3)c2ccccc2)c1 (stereo unspecified) | i | -4 | i | 5% | -55* | -1%
c1ccc(-c2csc3ncnc(NCCCN4CCOCC4)c23)cc1 | i | -12 | 8.2µM* | 0% | -2 | -3%
COc1ccc(NC(=O)C(=O)NCC2CCCN2S(=O)(=O)c2ccc(C)cc2)cc1 (stereo unspecified) | 0.15µM* | 1 | 0.23µM* | ? | -17 | ?
O=C(CSC1=Nc2ccccc2N=C(c2ccc(F)cc2)C1)NCc1ccccc1 | i | -4 | i | · | · | ·
SMILES | KB-3-1 cytotox | DRD3 agonist | KB-V1 MDR tox | MCF10A rereplic | D3 antag | SW480 rereplic
O=S(=O)(Nc1nc(-c2sccc2Cl)cs1)c1cc(Cl)ccc1Cl | i | -11 | i | 8.2µM* | -86* | -1%
COc1cc(C(=O)Nc2sc3c(c2C(=O)NCc2ccco2)CCCC3)cc(OC)c1OC | i | 5 | i | 18µM* | -1 | -3%
CC(=O)c1cc2c(=O)c3ccccc3oc2nc1C | i | 4 | i | 0% | -7 | -2%
COC(=O)C1=CN(c2ccc(Oc3ccccc3)cc2)C(N)=C(C#N)C1c1cccc(F)c1 (stereo unspecified) | i | 6 | i | · | 6 | ·
FC(F)Oc1ccc(NC(=S)NNc2ccnc3cc(Cl)ccc23)cc1 | 16µM* | -9 | ? | ? | -28 | 12µM*
Cc1ccc(S(=O)(=O)NNC(=O)c2cc(C)c(C)cc2N)cc1 | i | -2 | 16µM* | 14% | 6 | 0%
CCC(=O)N1CCc2cc(S(=O)(=O)CCC(=O)Nc3cc(Cl)ccc3OC)ccc21 | i | -8 | i | · | · | ·
Cc1ccc(C(=O)NC(=C(Cl)Cl)S(=O)(=O)c2ccc(Cl)cc2)cc1 | ? | -4 | i | ? | -19 | ?
COc1ccccc1N1CCN(Cc2cc(COC(C)C)c3cccnc3c2O)CC1 | · | -26 | · | · | · | ·
COC(=O)c1ccc(/C=N/NC(=O)c2ccccc2Cl)cc1 | i | -2 | i | 0% | -11 | 0%
O=C(c1ccc2c(=O)n(CCc3ccccc3)c(=O)[nH]c2c1)N1CCN(c2ccc(Cl)cc2)CC1 | i | 18 | i | · | · | ·
S=C(NC1CCCCC1)NC1CC2CCC(C1)N2Cc1ccccc1 (stereo unspecified) | i | -18 | i | -1% | -79* | 9%
COc1ccccc1N1CCN(C(=O)c2cc(-c3ccc4c(c3)OCO4)on2)CC1 | i | 2 | 16µM* | 2% | 22 | 0%
O=[N+]([O-])c1ccc(-c2cc3ccccc3[nH]2)cc1 | i | · | i | · | · | ·
CN(C)c1ccc(/C=C2\C=Cc3ccccc32)cc1N | i | · | i | · | · | ·
C/C=C1\COC(C(=O)NCCN2CCCC2)(C(F)(F)F)C=C1C=C1CCCCC1 (stereo unspecified) | i | -54 | i | 6.5µM* | -6 | ?
CN(C)c1cc[n+](CC(=O)Nc2ccc(Oc3ccccc3)cc2)cc1 | 16µM* | -8 | ? | ? | 9 | 10%
O=C(CN1C(=O)c2ccccc2S1(=O)=O)Nc1ccccc1 | i | 1 | i | 6.5µM* | 14 | 0%
CC(=O)Oc1oc(-c2ccccc2)nc1C=Nc1ccc(N(C)C)cc1 | i | 1 | i | 15% | -14 | -95%
CCN(CC)CC(C)(C)C(=O)/C=C/c1ccc(/C=C/C(=O)C(C)(C)CN(CC)CC)cc1 | ? | -14 | i | 76% | -64* | ?

Bioassay records from PubChem.
